According to publication PMC7862700, “An all-to-all approach to the identification of sequence-specific readers for epigenetic DNA modifications on cytosine”:

What was measured:
Assay in all cases: DAPPL (digital affinity profiling via proximity ligation, sequencing); 10 mM Tris-HCl pH 7.5, 50 mM NaCl, 1 mM DTT, 4% glycerol, room temperature, 30 min; GST-TFs on glutathione beads, 16-mer random dsDNA library, 0.1% formaldehyde crosslink after washing; high values mean tight binding
Details in all cases: protein: recombinant; tags: N-terminal GST; dsDNA, one strand shown
FLI1 = target: T1, FLI1 (Homo sapiens, UniProt Q01543 1-452)
T1 sequence: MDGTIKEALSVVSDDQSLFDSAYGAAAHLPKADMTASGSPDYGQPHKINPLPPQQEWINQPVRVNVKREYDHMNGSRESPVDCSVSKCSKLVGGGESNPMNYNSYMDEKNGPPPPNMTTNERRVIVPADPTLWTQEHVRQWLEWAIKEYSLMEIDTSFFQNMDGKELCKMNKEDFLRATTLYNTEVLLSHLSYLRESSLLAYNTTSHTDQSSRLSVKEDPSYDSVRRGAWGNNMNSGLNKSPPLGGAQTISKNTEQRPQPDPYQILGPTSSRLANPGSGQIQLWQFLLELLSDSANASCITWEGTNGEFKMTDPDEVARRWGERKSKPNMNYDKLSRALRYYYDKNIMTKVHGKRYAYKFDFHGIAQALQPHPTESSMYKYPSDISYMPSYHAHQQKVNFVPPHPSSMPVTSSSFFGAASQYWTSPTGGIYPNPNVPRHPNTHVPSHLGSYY
Method in brief: (§1)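 Human transcription factors were made in yeast as GST fusions, captured on glutathione beads and barcoded with DNA. With a tag-only sample included, the pool was incubated with 200 nmole of a random double-stranded 16-mer DNA library in Tris/NaCl/DTT/glycerol buffer at room temperature for 30 min, then crosslinked with 0.1% formaldehyde after washing, ligated by proximity, amplified and sequenced. For binding signal, each hexamer's read frequency for a factor is divided by its frequency for the tag-only sample.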

ELK1 = target: T2, ELK1 (Homo sapiens, UniProt P19419 1-428)
T2 sequence: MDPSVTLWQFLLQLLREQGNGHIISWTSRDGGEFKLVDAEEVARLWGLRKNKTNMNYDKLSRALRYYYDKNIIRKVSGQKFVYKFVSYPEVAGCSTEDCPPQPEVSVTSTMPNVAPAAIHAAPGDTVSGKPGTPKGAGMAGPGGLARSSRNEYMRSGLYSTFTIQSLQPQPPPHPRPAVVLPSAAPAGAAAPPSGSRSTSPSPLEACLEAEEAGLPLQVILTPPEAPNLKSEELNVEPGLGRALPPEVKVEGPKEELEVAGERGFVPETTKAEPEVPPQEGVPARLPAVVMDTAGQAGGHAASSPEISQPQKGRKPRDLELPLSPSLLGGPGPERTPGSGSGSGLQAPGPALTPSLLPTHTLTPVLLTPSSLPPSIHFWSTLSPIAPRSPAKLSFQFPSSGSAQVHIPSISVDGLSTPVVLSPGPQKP
Method in brief: as §1

GABPA = target: T3, GABPA (Homo sapiens, UniProt Q06546 1-454)
T3 sequence: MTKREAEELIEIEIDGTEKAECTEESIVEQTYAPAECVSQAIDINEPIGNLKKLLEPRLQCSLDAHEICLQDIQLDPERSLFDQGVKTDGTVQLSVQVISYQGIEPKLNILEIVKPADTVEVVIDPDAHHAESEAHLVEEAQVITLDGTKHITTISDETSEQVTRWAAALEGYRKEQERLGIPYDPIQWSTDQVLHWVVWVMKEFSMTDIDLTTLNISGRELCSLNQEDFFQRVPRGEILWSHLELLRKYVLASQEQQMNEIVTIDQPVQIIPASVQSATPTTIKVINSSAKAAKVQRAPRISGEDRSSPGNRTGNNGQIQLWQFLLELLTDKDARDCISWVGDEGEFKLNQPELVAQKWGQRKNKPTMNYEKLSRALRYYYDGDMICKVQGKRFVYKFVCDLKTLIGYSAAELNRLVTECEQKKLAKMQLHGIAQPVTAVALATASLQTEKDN
Method in brief: as §1

ERG = target: T4, ERG (Homo sapiens, UniProt P11308 1-479)
T4 sequence: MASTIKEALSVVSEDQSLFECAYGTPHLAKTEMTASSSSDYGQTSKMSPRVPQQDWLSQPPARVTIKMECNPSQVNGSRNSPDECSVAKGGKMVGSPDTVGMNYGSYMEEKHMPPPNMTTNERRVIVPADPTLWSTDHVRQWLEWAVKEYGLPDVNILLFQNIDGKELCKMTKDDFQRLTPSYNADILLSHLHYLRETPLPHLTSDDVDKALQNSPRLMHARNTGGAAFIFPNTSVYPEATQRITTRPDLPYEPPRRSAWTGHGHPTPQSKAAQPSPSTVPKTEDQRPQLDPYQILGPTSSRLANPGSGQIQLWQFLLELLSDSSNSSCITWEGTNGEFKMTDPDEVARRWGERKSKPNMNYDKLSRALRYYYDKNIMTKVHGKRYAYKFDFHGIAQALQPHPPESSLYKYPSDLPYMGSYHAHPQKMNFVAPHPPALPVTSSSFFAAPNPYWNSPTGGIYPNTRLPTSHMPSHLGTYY
Method in brief: as §1

ELF1 = ELF1 (Homo sapiens, UniProt P32519 1-619)
Chain of ELF1 (P32519 whole entry): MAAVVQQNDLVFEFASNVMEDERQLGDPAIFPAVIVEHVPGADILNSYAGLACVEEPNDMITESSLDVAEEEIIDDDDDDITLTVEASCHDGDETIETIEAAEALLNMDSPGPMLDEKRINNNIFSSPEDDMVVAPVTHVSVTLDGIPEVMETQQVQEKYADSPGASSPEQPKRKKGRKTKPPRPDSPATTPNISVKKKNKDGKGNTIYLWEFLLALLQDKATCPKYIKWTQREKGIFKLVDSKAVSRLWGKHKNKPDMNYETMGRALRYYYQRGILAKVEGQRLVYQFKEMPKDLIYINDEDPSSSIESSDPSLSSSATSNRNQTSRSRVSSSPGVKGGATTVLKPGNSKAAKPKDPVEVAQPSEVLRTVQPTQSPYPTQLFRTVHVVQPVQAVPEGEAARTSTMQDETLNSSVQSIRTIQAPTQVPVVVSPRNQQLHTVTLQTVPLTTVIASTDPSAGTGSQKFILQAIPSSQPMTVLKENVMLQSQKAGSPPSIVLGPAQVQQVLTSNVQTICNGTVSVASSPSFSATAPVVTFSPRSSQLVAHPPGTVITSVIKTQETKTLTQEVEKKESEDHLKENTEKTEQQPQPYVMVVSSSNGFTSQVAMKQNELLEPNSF
Method in brief: as §1

EHF = target: T5, EHF (Homo sapiens, UniProt Q9NZC4 1-300)
T5 sequence: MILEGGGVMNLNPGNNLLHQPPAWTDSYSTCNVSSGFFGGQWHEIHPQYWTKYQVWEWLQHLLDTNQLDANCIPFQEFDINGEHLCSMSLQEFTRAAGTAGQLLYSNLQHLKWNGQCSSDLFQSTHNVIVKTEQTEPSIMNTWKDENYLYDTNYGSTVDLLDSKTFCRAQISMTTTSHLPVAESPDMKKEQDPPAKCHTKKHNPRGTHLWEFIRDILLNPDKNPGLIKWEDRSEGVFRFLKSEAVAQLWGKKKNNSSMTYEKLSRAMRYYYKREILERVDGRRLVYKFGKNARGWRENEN
Method in brief: as §1

SPI1 = SPI1 (Homo sapiens, UniProt P17947 1-270)
Method in brief: as §1

SPIB = SPIB (Homo sapiens, UniProt Q01892 1-262)
Chain of SPIB (Q01892 whole entry): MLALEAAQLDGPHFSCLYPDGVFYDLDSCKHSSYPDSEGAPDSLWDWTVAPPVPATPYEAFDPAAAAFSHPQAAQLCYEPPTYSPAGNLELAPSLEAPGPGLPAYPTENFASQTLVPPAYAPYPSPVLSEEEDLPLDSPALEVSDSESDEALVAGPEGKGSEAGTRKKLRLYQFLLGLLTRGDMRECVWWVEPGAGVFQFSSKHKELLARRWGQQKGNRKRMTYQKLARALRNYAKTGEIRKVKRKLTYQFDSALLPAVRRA
Method in brief: as §1

ELK3 = target: T6, ELK3 (Homo sapiens, UniProt P41970 1-407)
T6 sequence: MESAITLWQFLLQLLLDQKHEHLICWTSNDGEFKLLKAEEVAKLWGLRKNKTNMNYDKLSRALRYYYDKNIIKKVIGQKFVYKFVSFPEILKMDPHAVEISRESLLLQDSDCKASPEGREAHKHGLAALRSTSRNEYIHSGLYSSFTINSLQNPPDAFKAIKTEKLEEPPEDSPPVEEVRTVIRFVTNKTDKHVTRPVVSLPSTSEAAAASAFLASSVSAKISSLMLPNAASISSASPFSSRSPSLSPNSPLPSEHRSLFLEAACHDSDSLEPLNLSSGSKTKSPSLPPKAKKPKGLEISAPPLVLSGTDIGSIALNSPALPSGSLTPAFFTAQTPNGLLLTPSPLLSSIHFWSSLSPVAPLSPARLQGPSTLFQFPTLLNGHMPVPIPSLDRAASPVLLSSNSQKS
Method in brief: as §1

FEV = target: T7, FEV (Homo sapiens, UniProt Q99581 1-238)
T7 sequence: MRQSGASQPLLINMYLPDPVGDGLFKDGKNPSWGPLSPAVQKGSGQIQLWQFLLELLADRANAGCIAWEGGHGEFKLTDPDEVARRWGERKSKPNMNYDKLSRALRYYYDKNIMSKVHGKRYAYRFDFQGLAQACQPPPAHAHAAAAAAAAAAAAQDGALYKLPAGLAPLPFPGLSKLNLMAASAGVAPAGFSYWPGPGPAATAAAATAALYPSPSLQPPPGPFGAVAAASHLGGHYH
Method in brief: as §1

ETV5 = ETV5 (Homo sapiens, UniProt P41161 1-510)
Chain of ETV5 (P41161 whole entry): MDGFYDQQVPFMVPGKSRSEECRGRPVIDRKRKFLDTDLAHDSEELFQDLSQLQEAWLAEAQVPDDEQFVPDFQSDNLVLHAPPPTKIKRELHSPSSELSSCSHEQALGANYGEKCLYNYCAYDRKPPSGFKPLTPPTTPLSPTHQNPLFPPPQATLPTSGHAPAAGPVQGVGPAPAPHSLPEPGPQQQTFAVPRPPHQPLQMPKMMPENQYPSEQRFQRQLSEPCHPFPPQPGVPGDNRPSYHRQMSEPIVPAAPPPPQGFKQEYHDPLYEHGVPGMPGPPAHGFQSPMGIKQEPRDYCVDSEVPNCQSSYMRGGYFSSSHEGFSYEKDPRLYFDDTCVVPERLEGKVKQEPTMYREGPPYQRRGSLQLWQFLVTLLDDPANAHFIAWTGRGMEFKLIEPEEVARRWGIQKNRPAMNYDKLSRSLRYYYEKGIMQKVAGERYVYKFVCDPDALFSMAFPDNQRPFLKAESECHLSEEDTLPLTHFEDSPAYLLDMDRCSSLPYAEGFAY
Method in brief: as §1

SPIC = target: T8, SPIC (Homo sapiens, UniProt Q8N5J4 1-248)
T8 sequence: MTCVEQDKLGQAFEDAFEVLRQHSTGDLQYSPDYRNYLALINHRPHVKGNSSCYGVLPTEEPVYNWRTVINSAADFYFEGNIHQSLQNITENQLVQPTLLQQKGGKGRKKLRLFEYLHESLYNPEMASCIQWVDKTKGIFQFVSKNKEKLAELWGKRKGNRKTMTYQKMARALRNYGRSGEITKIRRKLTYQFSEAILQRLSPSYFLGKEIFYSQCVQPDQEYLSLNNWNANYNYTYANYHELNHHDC
Method in brief: as §1

ELF4 = ELF4 (Homo sapiens, UniProt Q99607 1-663)
Chain of ELF4 (Q99607 whole entry): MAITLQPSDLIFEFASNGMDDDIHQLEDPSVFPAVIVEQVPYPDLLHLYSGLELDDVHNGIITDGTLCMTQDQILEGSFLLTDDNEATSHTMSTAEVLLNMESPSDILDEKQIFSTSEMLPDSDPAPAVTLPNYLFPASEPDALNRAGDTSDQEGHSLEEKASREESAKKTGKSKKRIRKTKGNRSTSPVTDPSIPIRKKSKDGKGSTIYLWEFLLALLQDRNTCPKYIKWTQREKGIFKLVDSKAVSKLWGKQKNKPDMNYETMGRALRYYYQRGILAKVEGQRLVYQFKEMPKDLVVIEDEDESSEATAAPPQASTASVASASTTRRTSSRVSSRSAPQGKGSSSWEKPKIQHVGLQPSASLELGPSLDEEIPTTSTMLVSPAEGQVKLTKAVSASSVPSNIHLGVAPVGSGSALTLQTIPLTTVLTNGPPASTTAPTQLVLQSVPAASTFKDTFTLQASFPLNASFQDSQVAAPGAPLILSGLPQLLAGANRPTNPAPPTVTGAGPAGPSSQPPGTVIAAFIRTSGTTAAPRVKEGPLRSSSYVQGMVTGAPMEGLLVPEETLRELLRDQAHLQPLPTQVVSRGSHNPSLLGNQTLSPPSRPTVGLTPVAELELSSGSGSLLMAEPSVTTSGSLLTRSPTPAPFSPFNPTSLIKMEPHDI
Method in brief: as §1

ELK4 = target: T9, ELK4 (Homo sapiens, UniProt P28324-2 1-405)
T9 sequence: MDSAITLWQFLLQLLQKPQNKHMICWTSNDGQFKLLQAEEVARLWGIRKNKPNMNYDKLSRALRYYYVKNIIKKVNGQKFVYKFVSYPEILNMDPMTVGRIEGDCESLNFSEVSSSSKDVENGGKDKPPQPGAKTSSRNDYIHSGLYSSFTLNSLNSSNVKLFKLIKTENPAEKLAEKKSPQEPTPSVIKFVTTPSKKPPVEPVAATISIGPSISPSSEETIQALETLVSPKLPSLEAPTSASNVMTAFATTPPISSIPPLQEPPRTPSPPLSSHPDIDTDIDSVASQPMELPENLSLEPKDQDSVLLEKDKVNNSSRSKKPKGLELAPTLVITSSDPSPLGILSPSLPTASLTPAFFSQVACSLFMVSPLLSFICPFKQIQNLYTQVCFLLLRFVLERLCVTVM
Method in brief: as §1

ETV2 = target: T10, ETV2 (Homo sapiens, UniProt O00321 1-342)
T10 sequence: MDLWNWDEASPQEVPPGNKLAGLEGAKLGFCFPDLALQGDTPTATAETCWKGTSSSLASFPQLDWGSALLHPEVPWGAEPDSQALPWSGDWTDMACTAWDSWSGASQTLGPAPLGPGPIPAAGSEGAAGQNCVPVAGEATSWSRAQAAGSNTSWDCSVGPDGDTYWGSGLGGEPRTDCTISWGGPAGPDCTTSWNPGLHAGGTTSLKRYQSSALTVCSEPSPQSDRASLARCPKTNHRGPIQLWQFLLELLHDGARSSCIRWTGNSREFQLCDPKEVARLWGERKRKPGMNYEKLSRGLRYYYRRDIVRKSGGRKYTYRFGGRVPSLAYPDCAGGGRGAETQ
Method in brief: as §1

ELF3 = target: T11, ELF3 (Homo sapiens, UniProt P78545 1-371)
T11 sequence: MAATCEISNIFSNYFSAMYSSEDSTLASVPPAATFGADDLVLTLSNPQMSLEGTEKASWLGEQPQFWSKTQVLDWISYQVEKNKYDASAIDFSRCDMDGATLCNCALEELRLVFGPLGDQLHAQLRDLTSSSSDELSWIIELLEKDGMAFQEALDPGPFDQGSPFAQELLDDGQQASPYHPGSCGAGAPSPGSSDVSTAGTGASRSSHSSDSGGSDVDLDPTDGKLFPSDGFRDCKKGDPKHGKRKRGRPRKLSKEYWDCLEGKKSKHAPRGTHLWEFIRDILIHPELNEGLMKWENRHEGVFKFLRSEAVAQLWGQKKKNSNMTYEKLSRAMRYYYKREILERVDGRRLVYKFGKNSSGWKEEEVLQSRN
Method in brief: as §1

CRX = CRX (Homo sapiens, UniProt O43186 1-299)
Chain of CRX (O43186 whole entry): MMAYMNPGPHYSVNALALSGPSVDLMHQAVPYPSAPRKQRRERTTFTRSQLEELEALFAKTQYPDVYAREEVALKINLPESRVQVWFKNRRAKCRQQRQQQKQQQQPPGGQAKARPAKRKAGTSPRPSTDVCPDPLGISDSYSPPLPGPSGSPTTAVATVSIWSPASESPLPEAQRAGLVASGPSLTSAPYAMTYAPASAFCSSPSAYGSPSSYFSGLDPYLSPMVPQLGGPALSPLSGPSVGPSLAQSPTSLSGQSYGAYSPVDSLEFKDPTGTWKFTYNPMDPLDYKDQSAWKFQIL
Method in brief: as §1

ETV1 = ETV1 (Homo sapiens, UniProt P50549 1-477)
Chain of ETV1 (P50549 whole entry): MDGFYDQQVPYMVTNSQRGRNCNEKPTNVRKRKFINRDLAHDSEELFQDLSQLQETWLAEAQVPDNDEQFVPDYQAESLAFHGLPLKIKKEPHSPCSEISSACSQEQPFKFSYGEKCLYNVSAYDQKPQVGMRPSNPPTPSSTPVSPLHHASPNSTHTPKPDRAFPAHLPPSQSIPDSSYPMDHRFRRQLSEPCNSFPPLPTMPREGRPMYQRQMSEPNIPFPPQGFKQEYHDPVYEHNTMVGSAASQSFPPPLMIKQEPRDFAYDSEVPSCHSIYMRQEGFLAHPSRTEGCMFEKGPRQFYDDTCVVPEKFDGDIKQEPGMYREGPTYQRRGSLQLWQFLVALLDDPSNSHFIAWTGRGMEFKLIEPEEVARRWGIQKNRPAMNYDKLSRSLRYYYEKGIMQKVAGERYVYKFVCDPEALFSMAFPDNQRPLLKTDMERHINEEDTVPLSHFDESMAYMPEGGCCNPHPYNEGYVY
Method in brief: as §1

Row | Sequence | binding signal (FLI1) | binding signal (ELK1) | binding signal (GABPA) | binding signal (ERG) | binding signal (ELF1) | binding signal (EHF) | binding signal (SPI1) | binding signal (SPIB) | binding signal (ELK3) | binding signal (FEV) | binding signal (ETV5) | binding signal (SPIC) | binding signal (ELF4) | binding signal (ELK4) | binding signal (ETV2) | binding signal (ELF3) | binding signal (CRX) | binding signal (ETV1)
1 | ACCGCT | 1.09 fold enrichment (6-mer frequency, TF over GST control) | 1.12 fold enrichment (6-mer frequency, TF over GST control) | 1.14 fold enrichment (6-mer frequency, TF over GST control) | 1.1 fold enrichment (6-mer frequency, TF over GST control) | 1.07 fold enrichment (6-mer frequency, TF over GST control) | 1.09 fold enrichment (6-mer frequency, TF over GST control) | 1.03 fold enrichment (6-mer frequency, TF over GST control) | 1.15 fold enrichment (6-mer frequency, TF over GST control) | 1.05 fold enrichment (6-mer frequency, TF over GST control) | 1.17 fold enrichment (6-mer frequency, TF over GST control) | 1.1 fold enrichment (6-mer frequency, TF over GST control) | 1.13 fold enrichment (6-mer frequency, TF over GST control) | 1.14 fold enrichment (6-mer frequency, TF over GST control) | 1.18 fold enrichment (6-mer frequency, TF over GST control) | 1.07 fold enrichment (6-mer frequency, TF over GST control) | 1.19 fold enrichment (6-mer frequency, TF over GST control) | 1.01 fold enrichment (6-mer frequency, TF over GST control) | 
2 | TAGCGG | 1.14 fold enrichment (6-mer frequency, TF over GST control) | 1.1 fold enrichment (6-mer frequency, TF over GST control) | 1.06 fold enrichment (6-mer frequency, TF over GST control) | 1.16 fold enrichment (6-mer frequency, TF over GST control) |  | 1.24 fold enrichment (6-mer frequency, TF over GST control) | 1.23 fold enrichment (6-mer frequency, TF over GST control) | 1.17 fold enrichment (6-mer frequency, TF over GST control) | 1.08 fold enrichment (6-mer frequency, TF over GST control) | 1.12 fold enrichment (6-mer frequency, TF over GST control) | 1.13 fold enrichment (6-mer frequency, TF over GST control) | 1.04 fold enrichment (6-mer frequency, TF over GST control) | 1 fold enrichment (6-mer frequency, TF over GST control) | 1.06 fold enrichment (6-mer frequency, TF over GST control) | 1.19 fold enrichment (6-mer frequency, TF over GST control) | 1.02 fold enrichment (6-mer frequency, TF over GST control) | 1.26 fold enrichment (6-mer frequency, TF over GST control) | 1.05 fold enrichment (6-mer frequency, TF over GST control)
